# HSF1 inhib – HSF1 inhibitors in luciferase reporter cells, primary screen, cell-based, NIH3T3, luminescence; hit rate 0.77% among 300,000; AID 2098, 2009; activity change, negative = inhibition, % at 7.5 µM (by protocol); NIH3T3-HGL HSE-luciferase, MG132-induced, luminescence 8 h; hits give low values;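 active = more than half of replicate wells show activity change below -50%, luminescence cut by over half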;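 also: luciferase reports HSF-1 transcriptional activity via heat shock element; 0% = median of DMSO wells and -100% = zero luminescence signal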
# HSF1 activator – HSF-1 activators, primary screen, NIH3T3-HGL cells, MG132 stress, luminescence, single point. activation, % at 9 µM. NIH3T3-HGL HSF-1 luciferase reporter, 8 h; 100% = twice DMSO control signal. hit rate 1.7% among 300,000;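 active = mean replicate activation of at least 50% with a set share of replicates each reaching 50%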;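 also: 0% = median of the neutral control wells and 100% = twice that signal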
# AHR act – AHR activators, primary screen, cell-based, luminescence, luciferase reporter, human; Aryl hydrocarbon receptor (Homo sapiens), P35869; AHR-responsive luciferase reporter cells; activation, % at 5 µM; hit rate 2.5% among 320,000; AID 2796, 2010; in the data active = activation above about 47%;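 also: 0% = vehicle wells and 100% = reference agonist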
# DAX1 inh – DAX1 (NR0B1) inhibitors, primary screen, cell-based, HEK293, Gal4-DAX1, luciferase luminescence. Nuclear receptor subfamily 0 group B member 1 (Homo sapiens), P51843. HEK293 Gal4-DAX1 luciferase reporter. inhibition, % at 6.75 µM. hit rate 0.99% among 340,000. AID 504766, 2011;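 active = inhibition above the mean over all tested compounds plus 3 SD, cut at about 4.2% in these data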;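 also: 0% = DAX1-transfected cells with DMSO and 100% = empty-vector control cells with DMSO; inhibition shows as a rise in luminescence from relieved DAX1 repression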
# Target sequence (P51843 207-470 limits assumed): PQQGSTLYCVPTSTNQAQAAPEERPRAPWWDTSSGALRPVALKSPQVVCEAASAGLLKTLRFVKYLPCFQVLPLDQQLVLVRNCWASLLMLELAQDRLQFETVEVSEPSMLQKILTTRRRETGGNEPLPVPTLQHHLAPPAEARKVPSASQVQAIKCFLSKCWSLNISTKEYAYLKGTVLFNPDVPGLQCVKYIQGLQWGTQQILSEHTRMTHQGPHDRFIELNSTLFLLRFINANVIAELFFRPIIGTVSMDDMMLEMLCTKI
# HSP90 inh – HSP90 inhibitors, primary screen, cell lysate, luminescence; Heat shock protein HSP 90 (rabbit reticulocyte lysate; luciferase refolding); AID 1789, 2009; Rabbit reticulocyte lysate, luciferase refolding luminescence, 3 h; inhibition, % at 5.6 µM; hit rate 0.91% among 290,000;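 active = inhibition above the screen-wide mean plus 3 SD, computed separately per campaign, cut at about 16% in these data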;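 also: 0% = DMSO wells and 100% = 60 µM geldanamycin wells; inhibitors lower the luminescence because luciferase stays unfolded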
# FXN GAA850 act – FXN promoter activators, primary screen, cell-based, luciferase luminescence, HEK293 lucGAA850. HEK293 lucGAA850 FXN promoter luciferase reporter, 24 h; percent of 10 µM SAHA response. activation, % at 6 µM. hit rate 0.56% among 360,000. AID 540364, 2011;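 active = activation above the average of all compounds screened plus 3 SD, cutoff fixed separately per campaign, cut at about 7.5% in these data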;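 also: 0% = DMSO wells and 100% = 10 µM SAHA wells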
# HSP90 confirm – HSP90 inhibitors, confirmation, cell lysate, luminescence. shares compounds with HSP90 inh. rabbit reticulocyte lysate, luciferase refolding luminescence, 3 h. inhibition, % at 5.9 µM. hit rate 64% among 2,300; in the data active = inhibition above about 18%;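 also: 0% = vehicle wells and 100% = reference inhibitor wells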
# luciferase ctr – firefly luciferase inhibitors, HSP90 counter-screen, confirmation, artefact control for HSP90 inhibitor project, biochemical, luminescence, triplicate. hit rate 48% among 2,300. inhibition, % at 5.9 µM. purified native firefly luciferase. shares compounds with HSP90 inh. AID 1847, 2009;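 active = inhibition above the mean inhibition of all tested sample wells plus 3 SD, cut at about 10% in these data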;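 also: 0% = DMSO with luciferase and 100% = wells lacking luciferase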
# * = called active by the depositor; ? = inconclusive; · = no result shown. A selection: hits, their analogues and other compounds. The true share with any hit is near 5.9%.
SMILES,HSF1 inhib,HSF1 activator,AHR act,DAX1 inh,HSP90 inh,FXN GAA850 act,HSP90 confirm,luciferase ctr
COc1cccc(/C=N/NC(=O)CSc2nnc(C)n2-c2ccccc2)c1O,-1,-14,5,0,2,-2,·,·
O=C(CC(Nc1ccc(Cl)cc1Cl)C(=O)O)c1ccccc1 (stereo unspecified),-89*,-91,-2,-1,25*,-12,76*,74*
CN(CC(=O)Nc1ccccc1Cl)C(=O)COC(=O)C1CC1,1,-1,-1,0,·,1,·,·
CN(C)c1ccc(CNc2nc3ccccc3s2)cc1,-11,-14,-5,·,48*,·,73*,57*
COc1ccc(-n2ncc3c(N4CCCCC4)ncnc32)cc1,-81*,-84,-9,-5,67*,-13,90*,86*
O=Cc1ccc(-c2ccc(C(=O)O)cc2)o1,-5,-5,1,4,17*,2,10,1
CC(=O)NCCC(=O)N(Cc1ccccc1)c1nc2c(C)cccc2s1,8,14,2,0,5,0,·,·
CS(=O)(=O)n1nc(-c2ccc(Cl)cc2)nc1N,4,1,-4,1,1,2,·,·
Cc1cc(Br)ccc1SCC(=O)OCC(=O)NC1CCCC1,-8,-11,8,-2,3,0,·,·
CC1(C(=O)N2CCN(Cc3ccccc3Cl)CC2)CC1(Cl)Cl (stereo unspecified),11,7,5,0,19*,2,-6,-16
S=C(NCc1ccco1)Nc1ccc(Cl)cc1Cl,22,24,1,0,-7,5,·,·
Cc1ccc(C(=O)N/C(=C\c2sccc2C)C(=O)NCc2ccncc2)cc1,0,5,7,0,-5,0,·,·
Cc1cccc(NC(=O)c2ccc3c(Cl)c4c(nc3c2)CCCC4)n1,-41,-44,-1,2,17*,3,58*,47*
CC(=O)Nc1ccc(NC(=O)c2nc(S(=O)(=O)Cc3cccc(C)c3)ncc2Cl)cc1,?,-40,0,0,2,-11,·,·
CN=c1scc(-c2cccs2)n1/N=C/c1ccc(O)c(O)c1O,?,-51,23,-1,24*,6,87*,78*
CC(=O)NC(CC(=O)OCC(=O)c1cc(C)ccc1C)c1ccccc1 (stereo unspecified),·,·,2,0,·,1,·,·
COc1ccc(CCNC(=O)Cc2cc(OC)c(OC)cc2Br)cc1OC,1,-5,2,0,34*,3,-3,-4
O=C(/C=C/c1ccc(NC(=O)c2ccccc2-c2ccccc2C(=O)O)cc1)c1ccccc1,-33,-49,1,1,0,1,·,·
CCSc1nnc(SCC(=O)c2c(N)n(C)c(=O)n(C)c2=O)s1,·,·,·,-2,·,1,·,·
COc1ccccc1OCC(=O)NCCS(=O)(=O)N1CCN(c2ccccc2)CC1,-4,1,1,1,·,0,·,·
O=C(Nc1cccc(Cl)c1)C1=Cc2cc(Cl)ccc2OC1,5,15,-3,-1,-1,-1,·,·
CCN(CC)c1ccc2nc3c4ccccc4c(=O)cc-3oc2c1,-63*,-68,·,·,47*,·,48*,32*
CN(C(=O)c1ccc(NC(=O)Cc2ccc(NC(=O)C3CCCN(C(=O)C4CCCC4)C3)cc2)cc1)C1CC1 (stereo unspecified),·,·,-1,0,·,1,·,·
Cc1ccc(C)c(-c2csc(NC(=O)C3=COCCO3)n2)c1,-12,-12,4,-1,·,-1,·,·
CC(C)(C)N=C1NN=C(c2cc3ccccc3o2)CS1,-34,-50,11,2,20*,-1,29*,23*
SMILES,HSF1 inhib,HSF1 activator,AHR act,DAX1 inh,HSP90 inh,FXN GAA850 act,HSP90 confirm,luciferase ctr
O=C(O)c1ccc2nc(-c3ccccc3)sc2c1,-58*,-57,-9,-5,95*,0,95*,79*
Cc1ccc2nc(-c3ccccc3)cn2c1,-11,-13,-9,-6,86*,-13,92*,83*
C=CCN1C(=O)C(Cc2ccc(Br)cc2)S/C1=N\N=C\c1ccco1 (stereo unspecified),4,4,0,0,6,5,·,·
c1ccc2sc(-c3ccc4c(c3)OCO4)nc2c1,·,·,65*,1,19*,-1,60*,56*
CCc1ccc(CNc2ccc3c(c2)ncn3C(C)(C)C)cc1,-7,-15,10,1,0,2,·,·
CCOC(=O)c1cn2nc(N3CCCC3)ccc2n1,-14,-3,-5,-2,34*,0,67*,43*
CCc1nnc(NC(=O)c2cccc(S(=O)(=O)N3CCCC3)c2)s1,-3,5,6,0,-2,0,·,·
COc1ccccc1N/C=C/c1onc(C)c1[N+](=O)[O-],-46,-51,54*,-2,39*,-7,78*,71*
Cc1ccc(/C=N/NC(=O)c2ccccn2)s1,1,34,34,1,18*,1,31*,19*

# Screens: PubChem BioAssay, several laboratories
